The structures appear in SMILES notation. Results filed as inconclusive are left out. Where a call stands in place of a potency, no number is given. Active and inactive are the calls of the source. Calls follow the shape of the dose curve; as a rule, active = well fitted inhibition curve with a large enough effect; inconclusive = small, poorly fitted or top-dose-only effect; inactive = flat fitted curve, though single readings scatter.

Chain of Luciferin 4-monooxygenase (Photinus pyralis) (P08659 whole entry, looked up): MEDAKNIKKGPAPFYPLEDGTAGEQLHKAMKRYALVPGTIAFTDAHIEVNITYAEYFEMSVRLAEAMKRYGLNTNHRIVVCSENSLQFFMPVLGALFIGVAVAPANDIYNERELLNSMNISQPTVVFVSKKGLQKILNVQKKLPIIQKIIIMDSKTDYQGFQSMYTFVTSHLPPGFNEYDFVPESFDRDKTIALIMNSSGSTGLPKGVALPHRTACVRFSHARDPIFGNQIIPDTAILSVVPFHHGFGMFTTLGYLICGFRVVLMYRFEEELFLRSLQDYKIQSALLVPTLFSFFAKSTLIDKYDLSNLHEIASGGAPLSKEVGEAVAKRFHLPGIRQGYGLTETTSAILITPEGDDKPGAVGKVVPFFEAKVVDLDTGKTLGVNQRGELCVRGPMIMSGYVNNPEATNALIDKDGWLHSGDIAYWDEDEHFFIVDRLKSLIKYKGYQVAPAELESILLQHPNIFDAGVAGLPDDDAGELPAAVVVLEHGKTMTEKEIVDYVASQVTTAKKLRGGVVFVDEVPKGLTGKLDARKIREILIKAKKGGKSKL

For this test, the target named is Luciferin 4-monooxygenase (Photinus pyralis) (UniProt P08659). Briefly: Biochemical firefly luciferase enzyme assay for NPC (AID 624030).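 Also: purified P. pyralis luciferase at 10 nM with luciferin and ATP substrate; nearly all actives have a fitted effect of over 70% in size.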 The settings on record: purified P. pyralis luciferase, luminescence, 5 min; series mostly up to 58.6 µM. The gist of the method:
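Direct inhibition of firefly luciferase enzyme (10 nM final, 50 mM Tris Acetate) assessed by luminescence within 5 minutes. Percent activity scaled between DMSO and PTC124 positive control, with concentration-effect curves classified by fit quality and response.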
`O=C(O)Cc1ccccc1Oc1ccc(Cl)cc1Cl`: the Potency result was “inactive”. In the case of `Nc1c(NC/C=C\COc2cc(CN3CCCCC3)ccn2)c(=O)c1=O` it was “inactive”; in that of `OC1(c2ccc(Cl)c(C(F)(F)F)c2)CCN(CCCC(c2ccc(F)cc2)c2ccc(F)cc2)CC1`, “inactive”. As for `CCCCCC(=O)O[C@]1(C(C)=O)CC[C@H]2[C@@H]3CCC4=CC(=O)CC[C@]4(C)[C@H]3CC[C@@]21C`, the entry is “inactive”; as for `O=C(OCC1(COC(=O)c2cccnc2)CCCC(COC(=O)c2cccnc2)(COC(=O)c2cccnc2)C1O)c1cccnc1`, “inactive”. In the case of `COc1cc(C(=O)OC(COCCC(C)C)CN2CCOCC2)cc(OC)c1OC` (configuration not stated) it was “inactive”; in that of `COc1cc(C(=O)NC2CCCNC2)cc(OC)c1OC` (configuration not stated), “inactive”; in that of `Nc1c[n+](N2CCOCC2)no1`, “inactive”.

As to `CCOC(=O)NNc1ccc(N(CC)CC(C)O)nn1` (configuration not stated), the Potency result was “inactive”. For the compound `Cc1cc(O)c2c(O)c3c(O)cccc3cc2c1`, the Potency entry was “inactive”.

For the compound `O=C1NCCN1CCN1CCC(c2cn(-c3ccc(F)cc3)c3ccc(Cl)cc23)CC1`, the Potency entry is “inactive”. Turning to `O=C(O)c1[nH]n(-c2ccc(S(=O)(=O)O)cc2)c(=O)c1N=Nc1ccc(S(=O)(=O)O)cc1`, the Potency entry was “inactive”. In the case of `CCCCNc1ccc(C(=O)OCCN(CC)CC)cc1` it was “inactive”; in that of `CN(C(=O)C(Cl)Cl)c1ccc(OC(=O)c2ccco2)cc1`, “inactive”; in that of `CO[C@@]1(NC(=O)CSC[C@@H](N)C(=O)O)C(=O)N2C(C(=O)O)=C(CSc3nnnn3C)CS[C@@H]21`, “inactive”. In the case of `CO/N=C(/C(=O)N[C@@H]1C(=O)N2C(C(=O)[O-])=C(C[n+]3ccn4ncccc43)CS[C@H]12)c1nsc(N)n1` it was “inactive”; in that of `CN1CCC(N(Cc2cccs2)c2ccccc2)CC1`, “inactive”. With `C[N+]1(CC2COC(c3ccccc3)(c3ccccc3)O2)CCCCC1` (configuration not stated), the Potency entry was “inactive”. As for `CN(CC1(C)CCCO1)S(=O)(=O)c1ccc(Cl)c(S(N)(=O)=O)c1` (configuration not stated), the entry is “inactive”; as for `O=C1CC2(CCCC2)CC(=O)N1CCNCC1COc2ccccc2O1` (configuration not stated), “inactive”; as for `CCN(CC)CCNC(=O)c1ccc(NS(C)(=O)=O)cc1`, “inactive”. In the case of `CC(=O)N(CC(O)CO)c1c(I)c(C(=O)NCCO)c(I)c(C(=O)NCC(O)CO)c1I` (configuration not stated) it was “inactive”. In the case of `OCCCc1ccccc1` it was “inactive”. As for `O=C(O)CCC(=O)OC[C@@H](NC(=O)C(Cl)Cl)[C@H](O)c1ccc([N+](=O)[O-])cc1`, the Potency entry was “inactive”. Turning to `C[C@@H](C1=C(CCN(C)C)Cc2ccccc21)c1ccccn1`, the Potency entry is “inactive”. As to `CC(=O)Nc1ccc(S(=O)(=O)Nc2cc(C)on2)cc1`, the Potency entry is “inactive”.

With `CN1C(=O)CC(C)(c2ccccc2)C1=O` (configuration not stated), the Potency result is “inactive”. Regarding `CN1CCC(=C2c3ccccc3CCc3cccnc32)CC1`, the Potency entry was “inactive”. As for `O=C(NN1CCCC1)NS(=O)(=O)c1ccc(Cl)cc1`, the entry is “inactive”. `CC(NN)c1ccccc1` (configuration not stated): the Potency result was “inactive”. On to `CCN1CCN(c2cc(-c3ccc(F)cc3)c3c(n2)CCCCCC3)CC1`, for which the Potency result was “inactive”.

Consider `Nc1nnnn1-c1ccccc1`, for which the Potency entry is “inactive”.

(Values after PubChem BioAssay (NCATS).)
